POLB inh – inhibitors of human DNA polymerase beta; actives 1.3% (n = 340,000); Pol beta primer extension/strand displacement, fluorescence kinetic; P06746; AID 485314; Potency, µM (doses to about 114 µM), without a hit: at the top dose activity change, negative = inhibition, hits mostly inhibitors; further: potency means the concentration at half of the fitted maximal effect; on the % scale 0 is the no-effect control and ±100 the full control effect
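Human Pol beta at 10 nM; strand-displacement substrate 50 nM final. Compound exposure 15 min at room temperature before start, reaction 10 min at room temperature.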
ALOX12 inh – ALOX12 (human) lipoxygenase inhibition; P18054; purified 12hLO, xylenol orange hydroperoxide absorbance; AID 1671190; Potency, µM (series often up to 108 µM), inactives show at the highest dose activity change, negative = inhibition, most hits filed as inhibitors; actives 1.1% (n = 580,000); further: potency means the concentration at half of the fitted maximal effect; on the % scale 0 is the no-effect control and ±100 the full control effect
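Purified human 12hLO at 150 nM in 25 mM Hepes, 0.01% Triton X-100, pH 7.0, preincubated 15 min at room temperature with compound. Reaction started with 40 uM arachidonic acid, 30 min at room temperature. Hydroperoxide measured by Fe-xylenol orange, 573/405 nm absorbance ratio.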
PI5P4K alpha inh – inhibitors of human PI5P4K alpha; P48426; PI5P4Kalpha enzyme, ADP-Glo luminescence, 60 min; active compounds read low; max response, %; actives 1.2% (n = 330,000); AID 652105; active means max response of -50% or lower; inconclusive means between -30% and -50%; inactive means -30% or higher; further: value at the top dose of about 77 µM; on the % scale 0 is the no-effect control and ±100 the full control effect
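ADP-Glo luminescence end-point read after a 60 min room-temperature kinase reaction of PI5P4Kalpha plus substrate, initiated with ATP at 5 microM final. Buffer: 0.038 M HEPES pH 7.4, EGTA, 0.1% CHAPS, 5% DMSO.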
Pol eta inh – inhibitors of human DNA polymerase eta; actives 1.2% (n = 390,000); recombinant Pol eta, fluorescent DNA replication assay; Q9Y253; Potency, µM (series often up to 114 µM), inactives show top-dose activity change, negative = inhibition, actives largely listed as inhibitors; further: potency means the concentration at half of the fitted maximal effect; on the % scale 0 is the no-effect control and ±100 the full control effect
Target sequence (Q9Y253 whole entry, looked up): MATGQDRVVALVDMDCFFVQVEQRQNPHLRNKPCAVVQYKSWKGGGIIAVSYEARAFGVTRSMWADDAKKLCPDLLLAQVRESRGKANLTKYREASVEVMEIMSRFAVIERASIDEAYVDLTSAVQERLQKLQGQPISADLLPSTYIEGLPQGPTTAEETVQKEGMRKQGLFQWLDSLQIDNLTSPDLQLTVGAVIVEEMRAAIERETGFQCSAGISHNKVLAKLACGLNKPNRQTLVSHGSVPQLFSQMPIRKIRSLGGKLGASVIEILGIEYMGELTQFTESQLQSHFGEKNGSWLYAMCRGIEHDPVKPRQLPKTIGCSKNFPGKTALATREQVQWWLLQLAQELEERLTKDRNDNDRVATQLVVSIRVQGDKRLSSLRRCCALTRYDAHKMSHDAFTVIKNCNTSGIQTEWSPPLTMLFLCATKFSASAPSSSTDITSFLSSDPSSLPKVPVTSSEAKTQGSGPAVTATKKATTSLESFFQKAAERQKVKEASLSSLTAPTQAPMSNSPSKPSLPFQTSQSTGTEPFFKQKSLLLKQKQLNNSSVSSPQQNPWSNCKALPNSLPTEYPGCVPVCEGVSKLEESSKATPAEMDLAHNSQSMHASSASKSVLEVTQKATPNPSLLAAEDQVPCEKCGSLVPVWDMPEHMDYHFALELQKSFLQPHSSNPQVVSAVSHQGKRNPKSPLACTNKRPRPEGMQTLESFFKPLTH
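Pol eta (10 nM) was preincubated with compounds for 15 min at room temperature, after which fluorescent replication substrate (50 nM final) was added to start the reaction. Fluorescence was read kinetically at 0 and 10 min.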
POLI inh – inhibitors of human DNA polymerase iota; actives 1% (n = 390,000); Potency, µM (series often up to 115 µM), without a hit: at the highest dose activity, negative = inhibition, usual class: inhibitors; Q9UNA4; Pol iota fluorescent replication assay, 10 min; further: potency means the concentration at half of the fitted maximal effect
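Pol iota at 10 nM preincubated 15 min with compounds at room temperature; reaction started with fluorescent substrate, 50 nM final. Fluorescence read kinetically at 0 and 10 min; buffer-only wells as negative control.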
POLK inh – inhibitors of human DNA polymerase kappa. Q9UBT6. purified Pol kappa, fluorescent DNA synthesis assay, 10 min. Potency, µM (highest dose often 107 µM), without a hit: at the highest dose activity, negative = inhibition, actives largely listed as inhibitors. actives 0.53% (n = 400,000); further: potency means the concentration at half of the fitted maximal effect; on the % scale 0 is the no-effect control and ±100 the full control effect
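Enzyme at 10 nM met test compounds for 15 min at room temperature. Substrate addition (50 nM final) began the reaction, which was monitored by fluorescence at 0 and 10 min.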
An asterisk follows results filed as active; ? = inconclusive; nt = not tested or not shown; ! = not active in a repeat; [ ] = remark or other dose. Most compounds without a hit are left out; they make up all but 2.9% or so of the library. Unless noted, the call rests on the fitted dose curve; in most records, active means well fitted inhibition curve with a large enough effect; inconclusive means small, poorly fitted or top-dose-only effect, or another doubt; inactive means no such curve, though single readings can be large or run the other way.

SMILES | POLB inh | ALOX12 inh | PI5P4K alpha inh | Pol eta inh | POLI inh | POLK inh
Cc1cccc(C)c1-n1cccc1/C=C1/C(=N)N2C(=NC1=O)SN=C2S(C)(=O)=O | ? | ? | -22.3 | 79.4µM* | 64.5% | -7.1%
Cc1cc(C(=O)Cn2c(CO)nc3ccccc32)c(C)n1C | -11.2% | 0.0% | -28.7 | -3.0% | 79.4µM* | -25.6%
Cn1c(=O)n(Cc2ccccc2Cl)c(=O)c2c1[nH]c(=S)n2C | 1.8% | -138.7% | -55.8* | -7.4% | 31.5% | -11.0%
CCCCN=Cc1c(C)[nH]n(-c2ccccc2)c1=S | -0.2% | 22.4µM* | -4.3 | -18.0% | 8.2% | -1.3%
CC(=O)CSc1nnc(-c2ccc(S(=O)(=O)N3CCCC3)cc2)n1C | -0.1% | 3.2% | 2.4 | -8.9% | ? | 5.9%
Cc1nc2sc3c(c2c2nc(C(=O)NCc4ccccc4)nn12)CC(C)(C)OC3 | nt | 0.7% | nt | nt | nt | nt
Cc1nnc(C)n1/N=C/c1ccc(-c2ccccc2Cl)o1 | 60.4% | -24.5% | 1.9 | -12.1% | 129.2% | -2.3%
CC1(C)[C@H]2CC[C@@H](CNC(=O)Cc3cccc(Cl)c3)[C@@H]1C2 | nt | 11.4%[176 µM] | nt | nt | nt | nt
COc1ccc(-c2nc3c(c(SCC(=O)Nc4cccc(O)c4)n2)Cc2c(CO)cnc(C)c2O3)cc1 | 1.58µM*! | ? | ? | 20µM* | 6.31µM* | 79.4µM*!
Cc1cccc(NC(=O)CSc2ncnc3ccccc23)c1C | nt | 19.6% | nt | nt | nt | nt
CC1=C(C(=O)OCc2ccccc2)C(c2ccc3ccccc3c2)NC(=O)N1CCCC(=O)O (configuration not stated) | ? | -11.4% | -101.3* | 4.2% | ? | 8.5%
Fc1ccc(N/N=C/c2ccc(F)c(F)c2)c(F)c1 | nt | 7.94µM* | nt | nt | nt | nt
CC(=O)c1ccccc1OCC(O)CN1CCN(CCN2C(=O)c3cccc4cccc(c34)C2=O)CC1 (configuration not stated) | 39.8µM* | 3.3% | 3.2 | -1.2% | 22.5% | -15.2%
O=C(Nc1ccccc1C(F)(F)F)C1CCN(c2nnc(-n3cccc3)s2)CC1 | ? | 5.4% | nt | -6.7% | 7.9% | -3.1%
COc1ccc(C)cc1NC(=O)C(c1ccccc1)N1CCN(CC(=O)N2CCOCC2)CC1 (configuration not stated) | nt | 1.0% | 5.2 | ? | 5.6% | -2.9%
Cc1ccc(/C=C/C(=O)c2ccc(C)o2)o1 | nt | -60.8% | nt | nt | nt | nt
Cc1ccc(OCC(=O)Nc2ccc(N(C)C)cc2)cc1 | 18.8% | ? | -4.2 | -7.5% | 7.4% | -7.7%
C/C=C\C=C\C(=O)N1CC2(CC(c3cccc(NC(=O)CC(c4ccccc4)c4ccccc4)c3)=NO2)C[C@H]1C(N)=O (some centres not stated) | -4.8% | nt | -71.0* | ? | ? | -21.5%
CC(=O)c1cc(O)c2ccccc2c1O | ? | 1.58µM* | ? | 89.1µM* | 3.6% | 3.3%
Cc1ccc(NCCC(=O)c2cc3ccccc3o2)cc1Br | nt | 35.5µM* | nt | nt | nt | nt
CC(=O)N1CCN(CC(=O)Nc2c(C#N)c(C)c(C)n2C2CCCC2)CC1 | nt | -23.2% | nt | nt | nt | nt
C=C(C)Cn1c(=O)c2c(nc3n2CCN3c2cc(C)cc(C)c2)n(C)c1=O | -13.1% | -20.1% | nt | -9.2% | 79.4µM* | -5.8%
Cc1ccc(Cn2c(=O)sc3ccccc3c2=O)cc1 | -2.1% | 25.9% | nt | -7.9% | 28.1% | -5.4%
CN(C)CCOCC1(C)COc2ccc(C(=O)Nc3cccc(Cl)c3)cc2N1 (configuration not stated) | nt | 35.1%[176 µM] | nt | nt | nt | nt
O=C(O)c1ccccc1CC(CCc1ccccc1)C(=O)O (configuration not stated) | nt | 28.2µM* | -3.3 | 3.6% | ? | -11.0%
SMILES | POLB inh | ALOX12 inh | PI5P4K alpha inh | Pol eta inh | POLI inh | POLK inh
O=C(CN1CCCC1c1cccs1)C12CC3CC(CC(C3)C1)C2 (configuration not stated) | nt | 6.31µM* | nt | nt | nt | nt
COc1ccc(C(=O)c2ccccc2)c(O)c1O | nt | nt | nt | nt | nt | 10µM*
O=C(C1CCCN(Cc2cccc3ccccc23)C1)N1CCc2ccccc2C1 (configuration not stated) | nt | 0.631µM* | nt | nt | nt | nt
CSc1ccc(/C=N/Nc2ccc(Cl)c(Cl)c2)cc1 | nt | 2µM* | nt | nt | nt | nt
COC(=O)C1=C(C)N(Cc2ccc(Br)cc2)C(=S)NC1c1cccc(F)c1 (configuration not stated) | nt | 35.5µM* | nt | nt | nt | nt
Cc1cc2n(CC(O)COc3ccc(C(C)(C)C)cc3)c(=O)c3ccccc3n2n1 (configuration not stated) | nt | -25.5% | nt | nt | nt | nt
CCCc1cc(=O)[nH]c(SCC(=O)N2N=C(c3ccc(Cl)cc3)CC2c2ccco2)n1 (configuration not stated) | ? | ? | ? | ? | -16.5% | -19.1%
Cc1cccc(Cn2c(SCC(=O)Nc3ccccc3)nc3c2c(=O)n(C)c(=O)n3C)c1 | nt | 93.3% | nt | nt | nt | nt
Cc1nc(-c2ccncc2)[nH]c(=O)c1CC(=O)N(C)C1CCCCCCC1 | nt | 2.7% | nt | nt | nt | nt
Brc1ccc(Oc2nc(-c3ccccc3)cs2)cc1 | nt | -18.9% | nt | nt | nt | nt
Cc1ccc(O)c(C(=O)c2cc(C#N)c(=O)n(-c3nccs3)c2)c1 | 25.1µM* | ? | ? | 39.8µM* | ? | -43.1%
CC(=O)Nc1cccc(NC(=O)CSc2cn(CC(=O)N3CCOCC3)c3ccccc23)c1 | nt | 3.7% | nt | nt | nt | nt
COc1ccc(NC(=O)CNC(=O)Cn2c(C)cc3ccccc3c2=O)cc1OC | 31.6µM* | -11.1% | 8.2 | -25.3% | 37.9% | 5.6%
O=C(O)c1ccc(S(=O)(=O)N2CCC(n3nnc4cc(C(F)(F)F)ccc43)CC2)cc1 | 20.6% | -20.7% | -3.7 | -19.3% | 109.7% | 0.0%

Assay outcomes as filed in PubChem BioAssay.
